Compounds without any hit were thinned out: in the full panel of roughly 79,000, 15% have a hit. Unmarked numbers belong to inactive results. The source made the active and inactive calls. No stated cut-off is given here; in the data, active means growth inhibition above about 70%; inactive means the rest.
Columns and labels:
[1] = NCI Yeast Anticancer Drug Screen. Data for the rad52 strain (AID 147);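 further: 0% = growth of vehicle-treated control cultures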; settings: S. cerevisiae rad52 mutant growth inhibition, stronger effect = higher value
Procedure, shortened: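 Compounds are applied to a genetically defined yeast strain lacking normal DNA damage repair, and inhibition of growth is expressed relative to cultures given vehicle only.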

[2] = NCI Yeast Anticancer Drug Screen. Data for the wt1 strain (AID 149);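 further: 0% = growth of vehicle-treated wt1 cultures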; settings: S. cerevisiae wt1 strain (SPY 50644) growth inhibition, stronger effect = higher value
Procedure, shortened: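 Readout: yeast growth inhibition, normalised to vehicle controls, in the wt1 strain exposed to test compounds.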

[3] = NCI Yeast Anticancer Drug Screen. Data for the rad50EPP+ strain (AID 151);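 further: 0% = growth of vehicle-treated control cultures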; settings: S. cerevisiae rad50 mutant strain, stronger effect = higher value
Procedure, shortened: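 Compounds were applied to the rad50EPP+ yeast strain, which bears a defined DNA repair alteration, and growth inhibition was determined relative to vehicle-treated cultures.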

[4] = NCI Yeast Anticancer Drug Screen. Data for the mgt1 strain (AID 153); settings: S. cerevisiae mgt1 mutant growth inhibition, stronger effect = higher value
Procedure, shortened: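 Strain: mgt1 yeast, one of a set carrying defined DNA damage repair or cell cycle control alterations. Compound-treated growth compared with vehicle.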

[5] = NCI Yeast Anticancer Drug Screen. Data for the rad50 strain (AID 155);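 further: 0% = growth of vehicle-only cultures of the same strain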; settings: S. cerevisiae rad50 strain growth inhibition, stronger effect = higher value
Procedure, shortened: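 Compounds were tested on a yeast strain with an engineered DNA damage repair alteration; the reported value is growth inhibition normalised to vehicle treatment.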

[6] = NCI Yeast Anticancer Drug Screen. Data for the mec2-1 strain (AID 157); settings: S. cerevisiae mec2-1 strain, stronger effect = higher value
Procedure, shortened: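 Strain: mec2-1 (DNA repair/cell cycle alteration). Compound exposure, then growth measured; inhibition expressed relative to vehicle.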

[7] = NCI Yeast Anticancer Drug Screen. Data for the rad14 strain (AID 159);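 further: 0% = growth of vehicle-treated control cultures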; settings: S. cerevisiae rad14 strain growth inhibition, stronger effect = higher value
Procedure, shortened: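 Compound-treated yeast with a defined DNA-repair lesion; growth inhibition normalised to vehicle-treated cultures.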

[8] = NCI Yeast Anticancer Drug Screen. Data for the sgs1 mgt1 strain (AID 161);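 further: 0% = growth of cultures given vehicle only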; settings: S. cerevisiae sgs1 mgt1 strain, stronger effect = higher value
Procedure, shortened: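 Read-out: growth inhibition vs vehicle controls. Cells: mutant yeast strain deficient in DNA damage repair.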

[9] = NCI Yeast Anticancer Drug Screen. Data for the CLN2oe strain (AID 163);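 further: 0% = growth of vehicle-only control cultures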; settings: S. cerevisiae CLN2oe strain, stronger effect = higher value
Procedure, shortened: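 Growth of a genetically modified yeast strain is measured after compound exposure and compared with cultures given vehicle alone.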

[10] = NCI Yeast Anticancer Drug Screen. Data for the cln2 rad14 strain (AID 165);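 further: 0% = growth equal to vehicle treated cultures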; settings: S. cerevisiae cln2 rad14 strain, stronger effect = higher value
Procedure, shortened: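 Compounds are applied to the cln2 rad14 yeast strain, and growth is then compared with that of vehicle-treated cultures to give inhibition.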

[11] = NCI Yeast Anticancer Drug Screen. Data for the bub3 strain (AID 167); settings: S. cerevisiae bub3 mutant strain, stronger effect = higher value
Procedure, shortened: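 Growth of a checkpoint-deficient yeast mutant is measured after compound exposure. Values represent inhibition relative to vehicle.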

[12] = NCI Yeast Anticancer Drug Screen. Data for the wt2 strain (AID 169);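 further: 0% = growth of vehicle-treated yeast cultures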; settings: S. cerevisiae wt2 strain growth inhibition, stronger effect = higher value
Procedure, shortened: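 This strain belongs to a panel of yeast strains with defined genetic alterations in DNA damage repair or cell cycle control. Compounds are applied, and growth inhibition is measured against vehicle-treated cultures.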

[13] = NCI Yeast Anticancer Drug Screen. Data for the mlh1 strain (AID 171);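 further: 0% = growth of vehicle-treated control cultures of the same strain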; settings: S. cerevisiae mlh1 strain growth inhibition, stronger effect = higher value
Procedure, shortened: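 Growth of the mutant yeast strain after compound exposure, expressed as inhibition relative to vehicle-only controls.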

[14] = NCI Yeast Anticancer Drug Screen. Data for the sgs1 strain (AID 173);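 further: 0% = growth of vehicle-only control cultures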; settings: S. cerevisiae sgs1 mutant, stronger effect = higher value
Procedure, shortened: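 Growth of a yeast strain bearing a defined genetic alteration is measured after compound treatment. Inhibition is expressed relative to vehicle-only controls.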

[15] = NCI Yeast Anticancer Drug Screen. Data for the mlh1 rad18 strain (AID 175); settings: S. cerevisiae mlh1 rad18 strain growth inhibition, stronger effect = higher value
Procedure, shortened: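 Read-out is yeast growth inhibition, calculated against vehicle-only controls. The compound was applied to a strain engineered with DNA damage repair alterations.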

[16] = NCI Yeast Anticancer Drug Screen. Data for the rad18 strain (AID 177); settings: S. cerevisiae rad18 mutant growth inhibition, stronger effect = higher value
Procedure, shortened: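 Growth of the mutant yeast strain after compound exposure, normalised to vehicle-only cultures.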

[17] = at 5.0 µM (retest, dose inferred, filed as 0.5)
[18] = at 50.0 µM (retest, dose inferred, filed as 5.0)

`O=[N+]([O-])c1ccc2nc(=S)[nH]n2c1` showed a growth inhibition ([1]; at 1.2 µM) of -3%, a growth inhibition ([1]; at 3.7 µM) of -2% and a growth inhibition ([1]; at 11.0 µM) of -2%. For the same molecule, the growth inhibition ([1]; at 33.0 µM) was 10%, the growth inhibition ([1]; at 100.0 µM) was 65% and the growth inhibition ([2]; at 1.2 µM) was -3%. The growth inhibition ([2]; at 3.7 µM) was -2%, the growth inhibition ([2]; at 11.0 µM) was -7% and the growth inhibition ([2]; at 33.0 µM) was -8%. The growth inhibition ([2]; at 100.0 µM) was 41%, the growth inhibition ([3]; at 1.2 µM) was 0% and the growth inhibition ([3]; at 3.7 µM) was 6%. For the same molecule, the growth inhibition ([3]; at 11.0 µM) was 20%, the growth inhibition ([3]; at 33.0 µM) was 46% and the growth inhibition ([3]; at 100.0 µM) was 87% (active). It also gave a growth inhibition ([4]; at 1.2 µM) of 0%, a growth inhibition ([4]; at 3.7 µM) of -4% and a growth inhibition ([4]; at 11.0 µM) of -4%. The growth inhibition ([4]; at 33.0 µM) was -8%, the growth inhibition ([4]; at 100.0 µM) was 1% and the growth inhibition ([5]; at 1.2 µM) was -4%. For the same molecule, the growth inhibition ([5]; at 3.7 µM) was -1%, the growth inhibition [5, 17] was -130% and the growth inhibition ([5]; at 11.0 µM) was 13%. The growth inhibition ([5]; at 33.0 µM) was 19%, the growth inhibition [5, 18] was 94% (active) and the growth inhibition ([5]; at 50.0 µM) was 58.6%. The growth inhibition ([5]; at 100.0 µM) was 98% (active), the growth inhibition ([6]; at 1.2 µM) was 1% and the growth inhibition ([6]; at 3.7 µM) was -1%. It also gave a growth inhibition [6, 17] of -42%, a growth inhibition ([6]; at 11.0 µM) of -5% and a growth inhibition ([6]; at 33.0 µM) of 0%. It also gave a growth inhibition [6, 18] of -7%, a growth inhibition ([6]; at 50.0 µM) of 24.1% and a growth inhibition ([6]; at 100.0 µM) of 34%. It also gave a growth inhibition ([7]; at 1.2 µM) of 3%, a growth inhibition ([7]; at 3.7 µM) of -1% and a growth inhibition ([7]; at 11.0 µM) of 6%. It also gave a growth inhibition ([7]; at 33.0 µM) of 12%, a growth inhibition ([7]; at 100.0 µM) of 59% and a growth inhibition [8, 17] of -58%. It also gave a growth inhibition [8, 18] of 22%, a growth inhibition ([8]; at 50.0 µM) of 23.9% and a growth inhibition ([9]; at 1.2 µM) of -2%. It also gave a growth inhibition ([9]; at 3.7 µM) of -2%, a growth inhibition ([9]; at 11.0 µM) of -4% and a growth inhibition ([9]; at 33.0 µM) of -5%. For the same molecule, the growth inhibition ([9]; at 100.0 µM) was 36%, the growth inhibition [10, 17] was -59% and the growth inhibition [10, 18] was 2%. For the same molecule, the growth inhibition ([10]; at 50.0 µM) was -7.5%, the growth inhibition ([11]; at 1.2 µM) was -9% and the growth inhibition ([11]; at 3.7 µM) was -8%. It also gave a growth inhibition [11, 17] of -71%, a growth inhibition ([11]; at 11.0 µM) of -5% and a growth inhibition ([11]; at 33.0 µM) of -5%. For the same molecule, the growth inhibition [11, 18] was 76% (active), the growth inhibition ([11]; at 50.0 µM) was -6.7% and the growth inhibition ([11]; at 100.0 µM) was 65%. It also gave a growth inhibition ([12]; at 1.2 µM) of -2%, a growth inhibition ([12]; at 3.7 µM) of -1% and a growth inhibition ([12]; at 11.0 µM) of -2%. The growth inhibition ([12]; at 33.0 µM) was -3%, the growth inhibition ([12]; at 100.0 µM) was 12% and the growth inhibition ([13]; at 1.2 µM) was 7%. The growth inhibition ([13]; at 3.7 µM) was -5%, the growth inhibition ([13]; at 11.0 µM) was -3% and the growth inhibition ([13]; at 33.0 µM) was -2%. For the same molecule, the growth inhibition ([13]; at 100.0 µM) was 26%, the growth inhibition ([14]; at 1.2 µM) was 0% and the growth inhibition ([14]; at 3.7 µM) was -2%. The growth inhibition ([14]; at 11.0 µM) was -5%, the growth inhibition ([14]; at 33.0 µM) was 0% and the growth inhibition ([14]; at 100.0 µM) was 47%. For the same molecule, the growth inhibition [15, 17] was -133%, the growth inhibition [15, 18] was 78% (active) and the growth inhibition ([15]; at 50.0 µM) was 46.1%. The growth inhibition ([16]; at 1.2 µM) was -2%, the growth inhibition ([16]; at 3.7 µM) was 0% and the growth inhibition ([16]; at 11.0 µM) was 2%. It also gave a growth inhibition ([16]; at 33.0 µM) of 7% and a growth inhibition ([16]; at 100.0 µM) of 60%.
